From PubChem BioAssay (NCI)
This is part of a sample that, as a whole, favours compounds with a hit. Of some 83,000 tested, about 20% had one in any assay.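 The endpoint reported here, percent growth, reads 100 for growth as untreated, 0 for no net growth and -100 for all cells dead.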 Values without a mark were called inactive. Active and inactive are the calls of the source. Rule for the calls: active = growth percent below 10; inactive = the rest.

Tested on: HL-60(TB) leukemia
Assay: NCI-60 one-dose screen, 48 h (100 = growth as untreated, 0 = no growth, -100 = all killed)
Conditions: 10 µM unless noted

Structure (SMILES)	growth
COc1cccc2c(=O)c3c(sc12)c(NCCCNCCO)nc1ccccc13	59.8%
CCCCNc1nnc2n(Cc3ccccc3)c(=O)c3c4c(sc3n12)CCCC4	90.5%
COc1cc2c(c(OC)c1O)C(=O)C(OC)C(c1ccc(O)c(O)c1)O2 (stereo not drawn)	-28.6% (active)
Nc1ccc(C(=O)CSc2nc3ccccc3[nH]2)cc1	95.3%
Nc1nc(Nc2ccc(Cl)cc2)nn1S(=O)(=O)c1ccc(-c2ccc(F)cc2)cc1	110%
CCC(Br)(CC)C(=O)c1ccc(OCC(=O)O)c(Cl)c1Cl	111%
O=C(O)c1c(=O)cccc2ssc12	-9.53% (active)
COC(OC)c1ccccc1	77.6%
CN(C)CCn1c(=O)c2ccccc2n2nc3ccccc3c12	70.3%
Cc1ccc2c(-c3nnc(N)s3)cc(=O)oc2c1C	100%
COC(=O)C1=C(C)C(=O)CC1	86.7%
CCC(c1ccccc1)c1noc(CCN(CC)CC)n1 (stereo not drawn)	77.3%
COc1cc(C2=NN(C(C)=O)C(c3ccc(OC(C)=O)cc3OC(C)=O)O2)c(OC(C)=O)c2ccccc12 (stereo not drawn)	-17.9% (active)
COc1cc(NC(=O)c2cc3ccccc3cc2O)c(OC)cc1Cl	-29.2% (active)
COc1cccc(-c2nn(-c3ccccc3)cc2-c2ccnc(N3CCOCC3)c2)c1	44.9%
O=C(Nc1ccc(Cl)cc1)Nc1ccc(Oc2nncc3ccccc23)cc1	3.65% (active)
CC(C)(O)c1cn(CCCCN2C(=O)C(=O)c3ccccc32)nn1	97.8%
O=[N+]([O-])c1ccc(-c2nc(N(CCO)CCO)c3ccccc3n2)o1	-11.1% (active)
CC(C)(C)c1cc(C[P+](c2ccccc2)(c2ccccc2)c2ccccc2)cc(C(C)(C)C)c1O	-45.3% (active)
CCOC(=O)c1c(C)nc2c(c1N)C(=O)C(=O)N2CCc1ccc(OC)c(OC)c1	65.6%
Cc1nn(CCO)c(C)c1N=[N+]([O-])c1c(C)nn(CCO)c1C	-45.8% (active)

Structure (SMILES)	growth
Cn1c(=O)c(C#N)c(-c2ccco2)n2c(S(=O)(=O)Cc3ccccc3)nnc12	103%
CC(=O)OCCCCCNc1ccccc1	76.3%
O=[N+]([O-])c1ccc(Oc2nc(Nc3ccc(O[C@H]4CO[C@H]5[C@@H]4OC[C@@H]5O)c(Cl)c3)ncc2F)c(Cl)c1	25.6%
Cc1cc(O)ccc1O	-14.1% (active)
COc1ccc(C(=O)/C=C/Nc2cc(-c3ccccc3)nn2-c2ccccc2)cc1	93.2%
Cc1ccc(/C=C(\C#N)C(=O)Nc2ncc(Cc3cc(Cl)ccc3Cl)s2)o1	22.5%
C=C(C)[C@@H]1CC[C@]2(CO)CC[C@]3(C)[C@H](CC[C@@H]4[C@@]5(C)CC[C@H](O)C(C)(C)[C@@H]5CC[C@]43C)[C@@H]12	66.4%
C#CCOc1cccc(Nc2ncnc3c(NC(=O)CCl)cccc23)c1	-59.1% (active)
CC1=C2[C@@H](CC1)[C@]1(C)O[C@@](C3CCCCC3)(C[C@H]1OC(=O)CO)[C@H]2OC(=O)/C=C/c1ccccc1	82.5%
O=C(NCCNC(=O)Oc1cccc2ccccc12)Oc1cccc2ccccc12	79.7%
O=C(CCCCCCCC(=O)N1CCCCC1)N1CCCCC1	94.5%
Cc1ccccc1NC(=O)c1sc2nc(C)c(C(C)O)cc2c1N (stereo not drawn)	-14.8% (active)
CCS(=O)(=O)N1CCN(c2ccc(Nc3ncc(C(N)=O)c(NC4CC4)n3)cc2)CC1	71.2%
O=C(NNC(=O)c1ccc(NC(=O)c2ccccn2)cc1)Nc1ccc([N+](=O)[O-])cc1	97.9%
O=C(Nc1ccccc1O)c1ccc(CNc2ccnc(C(F)(F)F)c2)cc1	-32.9% (active)
C=C1C(=O)O[C@H]2[C@H]1CC/C(CNC(=O)c1cc3ccccc3[nH]1)=C\CC[C@@]1(C)O[C@@H]21	-41.5% (active)
COc1ccc(-c2csc3c2-n2cccc2C3=O)cc1O	-18.3% (active)
O=C1Nc2cc(Cl)ccc2Oc2cc(Oc3ccccc3)ccc21	38.6%
CCOC(=O)C(C(C)=O)c1nc2sc3cc(Cl)ccc3n2c(=N)c1C#N (stereo not drawn)	115%
Clc1ccc(-c2cn3ccsc3n2)c(Cl)c1Cl	85.7%
COc1cnc2c(c1)C(=O)c1c-2n(CCCN2CCN(C)CC2)c(=O)c2cc(Cl)ccc12	50.6%

Structure (SMILES)	growth
Nc1cc(-c2ccncc2)c[nH]c1=O	87.6%
C(=C\c1nccc2c1[nH]c1ccccc12)/c1ccccc1	55.5%
CC(=O)Nc1cc(C(c2ccccc2)c2ccccc2)cc(C(c2ccccc2)c2ccccc2)c1C	53.1%
CC1(C)CC[C@]23CC[C@]4(C)[C@H](CC[C@@H]5[C@@]6(C)CCCNC(C)(C)[C@@H]6CC[C@]54C)[C@H]2[C@H]1OC3	-65.5% (active)
C=CCN=c1sc(-c2ccc3ccccc3c2)cn1NC(=O)c1cc2ccc1CCc1ccc(cc1)CC2	49.2%
c1cc2[nH]ncc2cc1-c1nc2ccc3[nH]ncc3c2c2c1CCC2	-4.44% (active)
O=C1CN(CCN2CC(=O)N(Cc3ccccc3)C(=O)C2)CC(=O)N1Cc1ccccc1	97.7%
O=[N+]([O-])c1ccc(Oc2ccccc2Cl)c([N+](=O)[O-])c1	-1.82% (active)
CC(C)C[C@@H](NC(=O)[C@@H](Cc1ccccc1)NC(=O)c1cnccn1)B1Oc2ccc(C[C@H](NC(=O)[C@H](Cc3ccc4c(c3)OB([C@@H](CC(C)C)NC(=O)[C@@H](Cc3ccccc3)NC(=O)c3cnccn3)O4)NC(=O)[C@@H](N)CC3CCC4OB([C@@H](CC(C)C)NC(=O)[C@@H](CC5CCCCC5)NC(=O)C5CNCCN5)OC4C3)C(=O)NCCCC[C@@H]3NC(=O)[C@@H](Cc4ccccc4)NC(=O)[C@H](CC(=O)O)NC(=O)CNC(=O)[C@H](CCCNC(=N)N)NC3=O)cc2O1 (stereo partly drawn)	-2.54% (active)
CN(C)c1ccc(/C=C/C(=O)c2ccccc2)cc1	66.7%
C=C(C)[C@@H]1CC[C@]2(C(=O)Nc3ccccn3)CC[C@]3(C)[C@H](CC[C@@H]4[C@@]5(C)CCCNC(C)(C)[C@@H]5CC[C@]43C)[C@@H]12	-38.1% (active)
NCCOc1ncccc1/C=C1\c2ccccc2-c2ccc(F)cc21	-38.6% (active)
CCOC(=O)c1cc2c(n(C)c1=O)-c1cnn(-c3ccc(OC)cc3)c1CC2	113%
Cc1cccc(N=Nc2cccc(C)c2)c1	125%
Cn1c(N)c(N=Nc2ccc(S(=O)(=O)Nc3nccs3)cc2)c(=O)n(C)c1=O	94.6%
CCc1c(C(=O)Nc2ccc3ccccc3c2)[nH]c(C)c1C(C)=O	99.7%
COc1cc(C(=O)n2nc(N3CCOCC3)c3cc(-n4cccc4)ccc32)cc(OC)c1OC	61.6%
Cc1c(N2CCCCC2)[nH]c2ccccc12	101%
Nc1cc(Br)cc2c1[nH]c(=O)c1ccccc12	91.6%
NCCCN1CCCC1=O	90.1%
Cc1ccc(C(=O)/C(=C\c2ccc([N+](=O)[O-])cc2)S(=O)Cc2ccc(F)cc2)cc1 (stereo not drawn)	-7.36% (active)

Structure (SMILES)	growth
NC(CS/C(Cl)=C/Cl)C(=O)O (stereo not drawn)	86.9%
Ic1ccccc1-c1ccccc1	81.2%
NNc1ncnc2nc[nH]c12	35.3%
C#CCOc1ccc(C2=NN(CCCC)C3N=C(Cl)c4ncn(CCCC)c4N23)cc1OCC#C (stereo not drawn)	99.4%
CCOc1ccc(Br)cc1/C=C(\C#N)c1ccc([N+](=O)[O-])cc1	91.6%
CCOc1cccc(/C=N/NC(=O)c2ccc(Nc3ccnc(C(F)(F)F)c3)cc2)c1O	37.7%
C[C@@H](CO)[C@@H]1CC[C@]2(C(=O)N3CCN(C)CC3)CC[C@]3(C)[C@H](CC[C@@H]4[C@@]5(C)CC[C@H](O)C(C)(C)[C@@H]5CC[C@]43C)[C@@H]12	-46.9% (active)
CC(C)(C)c1cc(O)c(C(C)(C)C)cc1O	35.1%
COc1ccc(NCc2cn(-c3ccc(C(=O)O)cc3)nc2-c2ccc(C(=O)O)cc2)cc1C(F)(F)F	118%
CCCCCCCCCCCCNC(=S)N/N=C/c1ccc(Cl)c(Cl)c1	116%
CCC12CCC[N+]3([O-])CCC4(C(=Nc5ccccc54)C(O)(C(=O)OC)C1)C23 (stereo not drawn)	124%
CCn1cnc(C[C@H](NC(=O)[C@@H](NC(=O)Nc2cc(C(F)(F)F)cc(C(F)(F)F)c2)C(C)C)C(=O)OC)c1	-75.7% [100 µM] (active)
CNC(=O)c1cc(Oc2ccc(NC(=O)Nc3ccc(Cl)c(C(F)(F)F)c3)c(F)c2)ccn1	-17.4% (active)
COc1ccc(-c2nn(-c3ccc(NC(=O)Nc4cc(C(F)(F)F)cc(C(F)(F)F)c4)cc3)cc2-c2ccncc2)cc1Cl	4.01% (active)
COc1ccc(Cn2cc3c(c2-c2ccc(OC)cc2)CCc2cnoc2-3)cc1	-6.74% (active)
Nc1ccn(C2OC(CO)C(O)C2F)c(=O)n1 (stereo not drawn)	105%
CCc1nc2cc(F)c(/C=C/C(=O)NO)cc2c(=O)n1CCc1ccccc1	0.13% (active)
C/C(=C\CCc1ccsc1)CC/C=C(\C)CCCN1CCSCC1	67.7%
Cc1cccc(Cl)c1NC(=O)c1cnc(Nc2cc(N3CCOCC3)cc(N3CCOCC3)c2)s1	45.3%
Cc1[nH]n(-c2ccccc2)c(=O)c1C=NC(=S)C(N)=S	102%
